Measured values from PubChem BioAssay (Tox21).
Inconclusive results are not listed. Calls of active or inactive are those of the source. The call rests on the fitted dose curve; in most records, active means well fitted curve in the direction sought with a large enough effect in the repeat runs; inconclusive means weak or mixed curves; inactive means no such curve, though single readings can be large; an effect the other way counts as inactive or inconclusive.

Assays:
[1] = qHTS RealTime-Glo MT Cell Viability Assay in HEK293 cells - 16 hour (AID 1224872); further: top concentration of the series differs between compounds; nearly all actives have a fitted effect of over 50% in size
Summary of the method: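 Cells + reagent dispensed (600 cells/well, HEK293) → 5 h at 37 C/5% CO2 → 23 nL compound in DMSO pinned → 40 h at 37 C → luminescence read at 0, 8, 16, 24, 32, 40 h.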

[2] = qHTS RealTime-Glo MT Cell Viability Assay in HepG2 cells - 8 hour (AID 1224873); further: nearly all actives have a fitted effect of over 55% in size
Summary of the method: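 Real-time viability: cells seeded at 600 per well together with NanoLuc and cell-permeant prosubstrate, compounds added after 5 h incubation. Luminescence tracked at 0, 8, 16, 24, 32 and 40 h of exposure.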

[3] = qHTS RealTime-Glo MT Cell Viability Assay in HEK293 cells - 40 hour (AID 1224874); conditions: RealTime-Glo luminescence; max response: hits give low values; further: nearly all actives have a fitted effect of over 50% in size
Summary of the method: (§1)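 Measured as luminescence from the same continuously cultured HEK293 wells at successive time points (0, 8, 16, 24, 32, 40 h) after compound addition. Reagent present from seeding; dosing at 5 h; incubation 37 C.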

[4] = A CellTox Green Cytotoxicity Assay to monitor cytotoxicity in HEK293 cells - 24 hour (AID 1224875); further: nearly all actives have a fitted effect of over 45% in size; further: potency means the concentration at half of the fitted maximal effect; on activity change: series mostly up to about 77 µM
Summary of the method: (§2)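 Homogeneous no-lysis format: HEK293 cell suspension mixed with CellTox Green reagent, seeded, incubated 5 h at 37 C/5% CO2, then dosed by pintool with compound in DMSO.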

[5] = A CellTox Green Cytotoxicity Assay to monitor cytotoxicity in HepG2 cells - 16 hour (AID 1224876); further: nearly all actives have a fitted effect of over 45% in size; further: potency means the concentration at half of the fitted maximal effect
Summary of the method: (§3)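 Fluorescent DNA-binding dye, 600 HepG2 cells/well, 5 h preincubation then compound in DMSO; same plates read at 0–40 h, 37 C.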

[6] = qHTS RealTime-Glo MT Cell Viability Assay in HepG2 cells - 32 hour (AID 1224877); further: nearly all actives have a fitted effect of over 55% in size
Summary of the method: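 Real-time, nonlytic viability: 600 HepG2 cells/well mixed with NanoLuc enzyme plus prosubstrate; 5 h settle, compound (DMSO) added by pintool; luminescence monitored over 40 h at 37 C.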

[7] = A CellTox Green Cytotoxicity Assay to monitor cytotoxicity in HepG2 cells - 24 hour (AID 1224878); further: nearly all actives have a fitted effect of over 45% in size; further: potency means the concentration at half of the fitted maximal effect
Summary of the method: as §3

[8] = A CellTox Green Cytotoxicity Assay to monitor cytotoxicity in HepG2 cells - 40 hour (AID 1224879); further: nearly all actives have a fitted effect of over 40% in size; further: potency means the concentration at half of the fitted maximal effect
Summary of the method: as §3

[9] = qHTS RealTime-Glo MT Cell Viability Assay in HEK293 cells - 0 hour (AID 1224880); further: top concentration of the series differs between compounds; nearly all actives have a fitted effect of over 45% in size
Summary of the method: as §1

[10] = A CellTox Green Cytotoxicity Assay to monitor cytotoxicity in HEK293 cells - 32 hour (AID 1224881); further: nearly all actives have a fitted effect of over 40% in size; further: potency means the concentration at half of the fitted maximal effect
Summary of the method: as §2
On the % scale 0 is the no-effect control and ±100 the full control effect.

N=C(N=C(N)N)N1CCOCC1
inactive: Potency [1] | Potency [2] | max response [3] 6.38% | Potency [4] | Potency [5] | Potency [6] | Potency [7] | Potency [8] | Potency [9] | Potency [10]

CC(C)(C)c1ccc(S)cc1
inactive: Potency [1] | Potency [2] | max response [3] -0.358% | Potency [4] | Potency [5] | Potency [6] | Potency [7] | Potency [9] | Potency [10]

O=C(CCN1CCN2CCCC2C1)N1c2ccccc2Sc2ccc(Cl)cc21 (stereo not given)
inactive: activity change, negative = cytotoxicity [1] -13.3% [at 15.8 µM] | viability change, negative = cytotoxic [2] -2.56% [at 15.8 µM] | max response [3] -21.5% | activity change [4] 0.914% [at 15.8 µM, hits give high values] | cytotoxicity increase [5] 6.02% [at 15.8 µM] | activity change, negative = cytotoxic [6] -4.67% [at 15.8 µM] | cytotoxicity [7] 14.6% [at 15.8 µM] | cytotoxicity increase [8] 22.2% [at 15.8 µM] | cytotoxicity increase [10] 1.45% [at 15.8 µM]

COc1ccc(C(C)=O)cc1
inactive: Potency [1] | Potency [2] | max response [3] 21.1% | Potency [4] | Potency [5] | Potency [6] | Potency [7] | Potency [8] | Potency [9] | Potency [10]

O=C(/C=C/c1ccc(O)c(O)c1)O[C@@H]1C[C@](O)(C(=O)O)C[C@@H](O)[C@H]1O
inactive: Potency [1] | Potency [2] | max response [3] -3.27% | Potency [4] | Potency [5] | Potency [6] | Potency [7] | Potency [9] | Potency [10]

CCCCCCCCCCCCCCCC(=O)OC/C=C(C)/C=C/C=C(C)/C=C/C1=C(C)CCCC1(C)C
inactive: Potency [1] | Potency [2] | max response [3] -5.46% | Potency [4] | Potency [5] | Potency [6] | Potency [7] | Potency [8] | Potency [10]

COCCOCCOCCOCCOC
inactive: Potency [1] | Potency [2] | max response [3] -6.35% | Potency [4] | Potency [5] | Potency [6] | Potency [7] | Potency [8] | Potency [10]

CN1CCC(OC(c2ccccc2)c2ccccc2)CC1
inactive: Potency [1] | Potency [2] | max response [3] -5.84% | Potency [4] | Potency [5] | Potency [6] | Potency [7] | Potency [8] | Potency [10]

CC[C@@H]1C[C@H](N(Cc2cc(C(F)(F)F)cc(C(F)(F)F)c2)C(C)=O)c2cc(C(F)(F)F)ccc2N1C(=O)OC(C)C
inactive: Potency [1] | Potency [2] | max response [3] -22.8% | Potency [4] | Potency [5] | Potency [6] | Potency [7] | Potency [8] | Potency [10]

CC(=O)NCCCS(=O)(=O)O
active: Potency [4] 16.9 µM | Potency [5] 18.9 µM | Potency [7] 18.9 µM | Potency [8] 18.9 µM | Potency [10] 15 µM
inactive: Potency [1] | Potency [2] | max response [3] 14.9% | Potency [6] | Potency [9]

CCCCOCCOCCOCCOCCO
inactive: Potency [1] | Potency [2] | max response [3] -11.7% | Potency [4] | Potency [5] | Potency [6] | Potency [7] | Potency [8] | Potency [10]

Cc1ccc(C(=O)C(C)CN2CCCCC2)cc1 (stereo not given)
inactive: Potency [1] | Potency [2] | max response [3] 11.5% | Potency [4] | Potency [5] | Potency [6] | Potency [7] | Potency [8] | Potency [9] | Potency [10]

O=C(c1ccccc1)c1ccc2n1CCC2C(=O)O (stereo not given)
inactive: Potency [1] | Potency [2] | max response [3] 0.683% | Potency [4] | Potency [5] | Potency [6] | Potency [7] | Potency [9] | Potency [10]

Cc1ccc(C(C)c2ccc(C)c(C)c2)cc1C
inactive: Potency [1] | Potency [2] | max response [3] -0.95% | Potency [4] | Potency [5] | Potency [6] | Potency [7] | Potency [8] | Potency [10]

CCCCCCCCCO
inactive: Potency [1] | Potency [2] | max response [3] 18.9% | Potency [4] | Potency [5] | Potency [6] | Potency [7] | Potency [8] | Potency [10]

CCOc1cc(OCC)c(C(=O)CCC(=O)O)cc1OCC
inactive: Potency [1] | Potency [2] | max response [3] 3.3% | Potency [4] | Potency [5] | Potency [6] | Potency [7] | Potency [8] | Potency [9] | Potency [10]

COc1ccc2[nH]c(S(=O)Cc3ncc(C)c(OC)c3C)nc2n1 (stereo not given)
inactive: Potency [1] | Potency [2] | max response [3] -17.3% | Potency [4] | Potency [5] | Potency [6] | Potency [7] | Potency [9] | Potency [10]

S=C(S)NCCNC(=S)S
inactive: Potency [1] | Potency [2] | max response [3] -4.71% | Potency [4] | Potency [5] | Potency [6] | Potency [7] | Potency [9] | Potency [10]

CC(=O)c1ccc2c(c1)[C@H](NC(=O)c1ccc(F)cc1)[C@@H](O)C(C)(C)O2
inactive: Potency [1] | Potency [2] | max response [3] -0.992% | Potency [4] | Potency [5] | Potency [6] | Potency [7] | Potency [8] | Potency [10]

C=Cc1c(C)c2cc3[nH]c(cc4nc(cc5nc(cc1[nH]2)C(C)=C5CCC(=O)O)C(CCC(=O)O)=C4C)c(C)c3C=C
inactive: Potency [1] | Potency [2] | max response [3] -11.2% | Potency [4] | Potency [5] | Potency [6] | Potency [7] | Potency [9] | Potency [10]

N#CCc1cccc(C(F)(F)F)c1
inactive: Potency [1] | Potency [2] | max response [3] 10.3% | Potency [4] | Potency [5] | Potency [6] | Potency [7] | Potency [8] | Potency [9] | Potency [10]

CC(C)CC=O
inactive: Potency [1] | Potency [2] | max response [3] 6.71% | Potency [4] | Potency [5] | Potency [6] | Potency [7] | Potency [8] | Potency [9] | Potency [10]
